Screening data (PubChem)
FH mod – Identification of activators of human fumarate hydratase by quantitative high-throughput screening; Fumarate hydratase, mitochondrial (Homo sapiens), P07954; FH coupled MDH/diaphorase resazurin fluorescence, 15 min; Potency, µM (highest dose often 79.9 µM), for the others: at the highest dose activity change, negative = inhibition, usual class: inhibitors; 0.22% of 54,000 active; note: potency is the fitted concentration of half-maximal effect; % is set by controls: 0 for no effect and ±100 for the full control effect; the screen sought activators but most active calls are inhibition curves; nearly all actives have a fitted effect of over 45% in size
NTMT1 inhibitor – Primary qHTS for Inhibitors of N-terminal methyltransferase 1 (NTMT1): MTaseGlo Assay. NTMT1 MTase-Glo SAH luminescence, purified enzyme. Potency, µM (series often up to 114 µM), without a hit: at the top dose activity change, negative = inhibition, hits mostly inhibitors. 2.5% of 59,000 active. AID 1645870, 2021. N-terminal Xaa-Pro-Lys N-methyltransferase 1 (Homo sapiens), Q9BV86;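 note: potency is the fitted concentration of half-maximal effect; plate controls were DMSO vehicle for no effect and no enzyme for full effect; nearly all actives have a fitted effect of over 65% in size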
Sfp PPTase inh – qHTS Assay for Inhibitos of Bacillus subtilis Sfp phosphopantetheinyl transferase (PPTase): Chemistry Optimization Followup | shares compounds with NTMT1 inhibitor | purified Sfp PPTase enzyme activity, qHTS | Potency, µM (highest dose often 114 µM), inactives show at the highest dose activity change, negative = inhibition, hits mostly inhibitors | 78% of 230 active
Bsub HM489 growth – qHTS for Inhibitos of Bacillus subtilis Sfp phosphopantetheinyl transferase (PPTase): Chemistry Optimization Followup in B. Subtilis HM489; shares compounds with NTMT1 inhibitor; Potency, µM (titrated, usually from 114 µM), for the others: at the top dose activity change, negative = inhibition, most hits filed as inhibitors; B. subtilis HM489 (acpS-) growth, BacTiter-Glo, 5 h; 50% of 220 active
Sfp gel opt – Gel-Based Assay for Inhibitos of Bacillus subtilis Sfp phosphopantetheinyl transferase (PPTase): Chemistry Optimization Followup. Potency, µM (doses to about 250 µM), for inactives: at the top dose activity change, negative = inhibition, usual class: inhibitors. 54% of 220 active. purified Sfp PPTase, gel-based product detection. shares compounds with NTMT1 inhibitor
Sfp SAR2 – qHTS Assay for Inhibitors of Bacillus subtilis Sfp phosphopantetheinyl transferase (PPTase): SAR Round 2 | shares compounds with NTMT1 inhibitor | purified Sfp enzyme, PPTase activity, qHTS | Potency, µM (highest dose often 57.1 µM), for inactives: top-dose activity change, negative = inhibition, hits mostly inhibitors | 87% of 230 active | AID 602370, 2012
USP2 K63 confirm – Confirmation Assay for Inhibitors of Ubiquitin-specific Protease USP2a Using CHOP2 as the Reporter: K633. shares compounds with NTMT1 inhibitor. USP2 cleavage of DiUb K63-3IQF, fluorescence kinetic. 80% of 30 active. Potency, µM (series often up to 57.5 µM), inactives show at the highest dose activity change, negative = inhibition, usual class: inhibitors
Casp6 inh – qHTS for Inhibitors of Ubiquitin-specific Protease USP2a Using CHOP2 as the Reporter: Caspase 6 Assay; shares compounds with NTMT1 inhibitor; Caspase 6 enzyme, Caspase-Glo 6 luminescence; activity change, negative = inhibition, % at 46.1 µM; 30 tested, under 10 active; AID 652277, 2013
HSD17B4 counter – Extended Characterization of HPGD Inhibitors: Counterscreen Against HSD17b4 | Potency, µM (series often up to 57.1 µM), for the others: at the top dose activity change, negative = inhibition, actives largely listed as inhibitors | purified HSD17B4, estradiol/NAD+, NADH fluorescence | 10% of 230 active | shares compounds with NTMT1 inhibitor | AID 743187, 2013
ALDH1A1 inh – Extended Characterization of HPGD Inhibitors: Counterscreen Against ALDH1A1; recombinant ALDH1A1, NADH fluorescence, propionaldehyde/NAD+; 93% of 230 active; shares compounds with NTMT1 inhibitor; Potency, µM (titrated, usually from 57.1 µM), without a hit: at the top dose activity change, negative = inhibition, most hits filed as inhibitors; AID 743195, 2013
NNMT inh – Counterscreen qHTS for Inhibitors of N-terminal methyltransferase 1 (NTMT1): NNMT MTaseGlo assay. NNMT MTase-Glo luminescence, SAH detection. shares compounds with NTMT1 inhibitor. 10% of 120 active. AID 1645878, 2021. Potency, µM (doses to about 57.1 µM), inactives show at the highest dose activity, negative = inhibition, hits mostly inhibitors
* hit, by the source's call; ? = inconclusive; · = no result shown; [ ] = dose if it differs, or a comment. An excerpt weighted towards active compounds, which were near 3.9% of everything screened. Calls come from the whole dose curve; as a rule, active = well fitted curve in the direction sought with a large enough effect; inconclusive = small, poorly fitted or top-dose-only effect, or another doubt; inactive = no such curve, though single readings can be large; an effect the other way counts as inactive or inconclusive.

SMILES	FH mod	NTMT1 inhibitor	Sfp PPTase inh	Bsub HM489 growth	Sfp gel opt	Sfp SAR2	HSD17B4 counter	ALDH1A1 inh	others
O=C(/C=C/c1cccc(S(=O)(=O)Nc2ccccc2)c1)NO	3%[53.3 µM]	9%	·	·	·	·	·	·
COc1cc2ncnc(Nc3cccc(I)c3)c2cc1OC	-4%	22µM*	·	·	·	·	·	·	NNMT inh=?
Cc1c(-c2ccc3c(c2)OCO3)oc2ccc(C(O)C(C)O)cc12 (stereo not drawn)	-1%[53.3 µM]	2%[29.8 µM]	·	·	·	·	·	·
O=C(Nc1ccc(C(=O)Nc2nccs2)cc1)c1ccc2ccccc2c1	·	-7%	·	·	·	·	·	·
COC(=O)C1=CC[C@H](c2ccc(C)cc2)N(S(=O)(=O)c2ccc(C)cc2)[C@@H]1c1ccc(C(C)(C)C)cc1	·	-1%	·	·	·	·	·	·
Cc1cc(C)nc(NC(=S)N2CCN(c3noc4ccccc34)CC2)c1	·	?	3.3µM*	?	-67%	2.9µM*	-18%	17µM*
Cc1cc(C)nc(NC(=S)N2CCN(C3=Nc4ccccc4Oc4ccccc43)CC2)c1	·	50µM*	3.3µM*	?	?	5.1µM*	-17%	24µM*
CCN1CCN(C(=S)c2ccc(O)cc2)CC1	·	-21%	19µM*	-26%	?	18µM*	-18%	?
O=C(Nc1ccc(S(=O)(=O)Nc2nccs2)cc1)c1ccc2ccccc2c1	·	?	·	·	·	·	·	·	USP2 K63 confirm=3.9µM*;Casp6 inh=-26
CCNCc1nc2c(N)nc3ccccc3c2n1CC(C)(C)O	7%	-2%[57.5 µM]	·	·	·	·	·	·
